The record followed here is article PMC4336329 (PLoS ONE, 2015).

Out of some 310,000 compounds screened, about 14,000 (4.5%) showed an effect of 50% or more. The effect is printed as a negative number. This excerpt belongs to a sample that is enriched for strong results.
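Further: peak tail current of the secondary pulse compared with the same well before compound.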

Chain of human ether-à-go-go-related gene (hERG) potassium channel (Q12809 whole entry, looked up): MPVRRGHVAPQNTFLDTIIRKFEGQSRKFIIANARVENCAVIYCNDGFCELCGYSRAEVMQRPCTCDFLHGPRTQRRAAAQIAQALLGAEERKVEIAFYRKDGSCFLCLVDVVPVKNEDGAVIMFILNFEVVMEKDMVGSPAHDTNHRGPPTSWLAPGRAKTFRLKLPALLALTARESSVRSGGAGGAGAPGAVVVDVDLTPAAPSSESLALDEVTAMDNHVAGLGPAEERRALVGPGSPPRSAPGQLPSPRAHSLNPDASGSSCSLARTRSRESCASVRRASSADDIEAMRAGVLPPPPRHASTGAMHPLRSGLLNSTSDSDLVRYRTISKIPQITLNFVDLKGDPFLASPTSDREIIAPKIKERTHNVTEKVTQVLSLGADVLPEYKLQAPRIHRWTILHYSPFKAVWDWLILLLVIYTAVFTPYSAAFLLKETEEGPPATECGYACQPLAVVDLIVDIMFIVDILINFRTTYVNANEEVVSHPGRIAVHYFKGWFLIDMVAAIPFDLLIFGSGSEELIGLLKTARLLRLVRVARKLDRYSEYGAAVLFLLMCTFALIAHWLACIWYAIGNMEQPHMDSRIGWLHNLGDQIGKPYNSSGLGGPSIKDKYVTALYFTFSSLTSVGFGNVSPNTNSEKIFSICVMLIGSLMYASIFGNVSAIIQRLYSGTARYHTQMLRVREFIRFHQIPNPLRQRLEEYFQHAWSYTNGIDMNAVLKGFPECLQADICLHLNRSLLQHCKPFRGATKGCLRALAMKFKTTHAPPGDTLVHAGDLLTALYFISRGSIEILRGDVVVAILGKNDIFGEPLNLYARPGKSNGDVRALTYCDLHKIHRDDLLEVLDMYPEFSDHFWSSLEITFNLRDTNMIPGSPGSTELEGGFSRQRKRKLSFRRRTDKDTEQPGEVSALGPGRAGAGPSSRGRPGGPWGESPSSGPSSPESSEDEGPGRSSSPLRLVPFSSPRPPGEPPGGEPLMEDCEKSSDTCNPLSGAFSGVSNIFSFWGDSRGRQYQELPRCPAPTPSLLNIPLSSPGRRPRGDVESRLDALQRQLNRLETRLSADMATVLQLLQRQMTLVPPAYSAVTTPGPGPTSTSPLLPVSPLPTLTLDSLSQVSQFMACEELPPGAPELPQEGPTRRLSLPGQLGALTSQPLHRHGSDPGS

The test concerns the target human ether-à-go-go-related gene (hERG) potassium channel (human, UniProt Q12809). As to the kind of experiment: primary screen, population patch clamp on CHO cells stably expressing hERG; higher = less effect of the substance.
Regarding `CC1(C)Oc2ccc3ccc(=O)oc3c2/C(=C/NCCO)C1=O`, the “hERG current change (%, negative = inhibition) at 10uM” value is reported as 5.11%.

On to `CCc1nnc(NC(=O)C2CC(=O)N(c3ccc4c(c3)OCCO4)C2)s1` (stereo not drawn), for which the “hERG current change (%, negative = inhibition) at 10uM” value is reported as 4.32%.

Take `O=C(c1cc([N+](=O)[O-])ccc1N1CCOCC1)N1CCN(S(=O)(=O)c2cc(Cl)ccc2Cl)CC1`: the “hERG current change (%, negative = inhibition) at 10uM” value was -32.3%.

For `COc1ccc(CC(=O)Nc2cc(NC(=O)Cc3ccc(OC)c(OC)c3)cc(C(=O)O)c2)cc1OC`, the “hERG current change (%, negative = inhibition) at 10uM” value is listed as 14.3%.

In the case of `O=C(CCC1N=C2c3ccccc3N=C(SCc3cccc(Cl)c3)N2C1=O)NCc1ccco1` (stereo not drawn), the “hERG current change (%, negative = inhibition) at 10uM” value is -42.2%.

`COc1cc(Cl)c(C)cc1NC(C)C(=O)Nc1cc(C(F)(F)F)ccc1N1CCOCC1` (stereo not drawn): the “hERG current change (%, negative = inhibition) at 10uM” value is reported as -2.59%.

With `CCn1c(SCC(=O)Nc2nc(C)cs2)nnc1-c1ccco1`, the “hERG current change (%, negative = inhibition) at 10uM” value is -50.8%.

Consider `CCOC(=O)c1c(NC(=O)CSc2nnc(CNC(=O)c3ccco3)n2C)sc2c1CCC2`, for which the “hERG current change (%, negative = inhibition) at 10uM” value was -50.1%.

In the case of `O=C(NCCc1ccco1)C(=O)NCC1OCCCN1S(=O)(=O)c1ccccc1` (stereo not drawn), the “hERG current change (%, negative = inhibition) at 10uM” value is -1.76%.

`Cc1cccc(C)c1OCc1cc(C(=O)N2CCC(c3ccccc3)CC2)no1`: the “hERG current change (%, negative = inhibition) at 10uM” value is listed as -1.95%.

For the compound `CN1CCC(N(C)C(=O)c2cc(-c3ccccc3Cl)nc3ccccc23)CC1.Cl`, the “hERG current change (%, negative = inhibition) at 10uM” value was -84.3%.

As to `CC(C)C(C(=O)NC(C)(C)C)N(CCN1CCOCC1)C(=O)CNS(=O)(=O)c1ccccc1` (stereo not drawn), the “hERG current change (%, negative = inhibition) at 10uM” value came out at 0.875%.

As to `Cc1ccc(NC(=O)Cn2nc(C(=O)Nc3ccc(C)cc3)ccc2=O)cc1`, the “hERG current change (%, negative = inhibition) at 10uM” value is listed as 10.8%.

Turning to `O=C(Nc1ccccc1)N1CCC(n2c(=O)[nH]c3ccccc32)CC1`, the “hERG current change (%, negative = inhibition) at 10uM” value was -8.18%.

In the case of `COc1cccc(CN(C)CC(O)COc2cc(Cl)ccc2Cl)c1.O=C(O)C(=O)O` (stereo not drawn), the “hERG current change (%, negative = inhibition) at 10uM” value amounted to -42%.

In the case of `CCN1CCc2c(sc3c2c(NCc2ccco2)nc2nnnn23)C1`, the “hERG current change (%, negative = inhibition) at 10uM” value is recorded as -73.6%.

Take `Cc1cccc(NC(=O)CSc2nnc(-c3ccco3)o2)c1C`: the “hERG current change (%, negative = inhibition) at 10uM” value was -4.42%.

On to `CCOC(=O)Nc1ccc(C(=O)/C=C/c2ccccc2)cc1`, for which the “hERG current change (%, negative = inhibition) at 10uM” value is -7.78%.

On to `CCC(Oc1ccccc1)C(=O)N(Cc1ccccc1)c1ccccn1` (stereo not drawn), for which the “hERG current change (%, negative = inhibition) at 10uM” value was -6.96%.

For `CCOc1ccccc1CN(CCc1ccc2c(c1)OCO2)Cc1ccccn1`, the “hERG current change (%, negative = inhibition) at 10uM” value was -64.4%.

For the compound `Cc1ccc(CO/N=C/C2=C(Cl)c3ccccc3CC2)cc1`, the “hERG current change (%, negative = inhibition) at 10uM” value stood at 16.8%.

For `Cc1ccc2nc(C3CCN(CC(=O)N4CCCCCC4)CC3)[nH]c2c1`, the “hERG current change (%, negative = inhibition) at 10uM” value was -22.2%.

Take `O=C(c1ccc(CS(=O)Cc2cccc(Cl)c2)o1)N1CCN(C2CCCCC2)CC1` (stereo not drawn): the “hERG current change (%, negative = inhibition) at 10uM” value is on record as -16.5%.

For the compound `O=C(c1cccc([N+](=O)[O-])c1)N1CCCN(C(=O)c2cccc([N+](=O)[O-])c2)CC1`, the “hERG current change (%, negative = inhibition) at 10uM” value is listed as -42%.

As to `Cc1nc2ccccn2c1C(=O)N/N=C/c1ccc(CNC(=O)C(=O)Nc2ccccc2)o1`, the “hERG current change (%, negative = inhibition) at 10uM” value was -50.3%.

Turning to `CCCCn1c(=O)n(CC(=O)Nc2ccc(C)c(Cl)c2)c(=O)c2c1ncn2Cc1ccco1`, the “hERG current change (%, negative = inhibition) at 10uM” value is reported as -6.22%.

`CCc1ccc(NC(=O)c2sccc2-n2cccc2)cc1`: the “hERG current change (%, negative = inhibition) at 10uM” value was -7.29%.

Consider `Cc1cc(/C=C2\C(=O)NC(=O)N(Cc3ccccc3Cl)C2=O)c(C)n1-c1ccc(C(=O)O)cc1`, for which the “hERG current change (%, negative = inhibition) at 10uM” value is 46%.

As to `CNc1nc(NN)nc(Nc2ccccc2)n1`, the “hERG current change (%, negative = inhibition) at 10uM” value came to 9.76%.

Take `COc1ccc(C(=O)N2CCC(n3c(C)nc4cc(F)ccc43)CC2)cc1OC`: the “hERG current change (%, negative = inhibition) at 10uM” value was -69%.

Regarding `Cc1ccccc1C(=O)N1CCN(c2ccc([N+](=O)[O-])c(NCc3cccnc3)c2)CC1`, the “hERG current change (%, negative = inhibition) at 10uM” value is -27%.

Regarding `NS(=O)(=O)c1ccc(F)c(C(=O)O)c1`, the “hERG current change (%, negative = inhibition) at 10uM” value is 8.68%.

Turning to `Cc1ncc([N+](=O)[O-])n1CC(=O)NCc1ccccc1`, the “hERG current change (%, negative = inhibition) at 10uM” value is listed as 16%.

With `COc1ccc2ccc(OCC(=O)N3c4ccccc4NC(=O)CC3C)cc2c1` (stereo not drawn), the “hERG current change (%, negative = inhibition) at 10uM” value was determined as -21.2%.

In the case of `COc1cccc(N/C(=N/C(=S)Nc2ccc(C)cc2C)Nc2nc(C)cc(C)n2)c1`, the “hERG current change (%, negative = inhibition) at 10uM” value stood at 0.704%.

`CCCCCCCCn1c(=O)c(C(=O)OC)c(N)c2ccccc21`: the “hERG current change (%, negative = inhibition) at 10uM” value turned out to be 3.02%.

On to `CCCN(CC#CC(O)(c1ccccc1)c1cccnc1)CCC` (stereo not drawn), for which the “hERG current change (%, negative = inhibition) at 10uM” value was -37.3%.

`CCS(=O)(=O)N1CCN(Cc2ccccc2OC)CC1.O=C(O)C(=O)O`: the “hERG current change (%, negative = inhibition) at 10uM” value was 11.7%.

On to `COc1cccc(N2CCN(c3ccc4nnc(CCC(=O)N5CCC(C)CC5)n4n3)CC2)c1`, for which the “hERG current change (%, negative = inhibition) at 10uM” value is given as -66.4%.

On to `COc1ccc(NC(=O)N2CCN(c3ccc([N+](=O)[O-])cc3)CC2)cc1`, for which the “hERG current change (%, negative = inhibition) at 10uM” value is reported as -36.9%.

Regarding `O=C(CN1C(=O)C2CCCCC2C1=O)Nc1ccccc1N1CCCC1` (stereo not drawn), the “hERG current change (%, negative = inhibition) at 10uM” value is reported as 1.43%.

Take `COc1ccc(Cl)cc1NC(=O)C1CCCN(c2ncnc3c2nc2n3CCCCC2)C1` (stereo not drawn): the “hERG current change (%, negative = inhibition) at 10uM” value is given as -37.6%.

Regarding `CC(C)(C)c1ccc(Cn2c(=N)n(CC(O)c3ccco3)c3ccccc32)cc1.Cl` (stereo not drawn), the “hERG current change (%, negative = inhibition) at 10uM” value is -71.9%.

As for `Cn1c(=O)c2c(ncn2CC(COCc2ccc(Cl)cc2)OCc2ccc(Cl)cc2)n(C)c1=O` (stereo not drawn), the “hERG current change (%, negative = inhibition) at 10uM” value was -51.1%.

On to `COc1cc(-c2nc(-c3cccc(C)c3)no2)cc(OC)c1OC`, for which the “hERG current change (%, negative = inhibition) at 10uM” value is given as 0.668%.

For the compound `O=C(c1ccc2oc(Cc3ccc(Cl)cc3)nc2c1)N1CC[C@H](O)C1`, the “hERG current change (%, negative = inhibition) at 10uM” value turned out to be 4.21%.

For the compound `COC(/C=C/Nc1ccc(Br)cc1)=C(C#N)C#N`, the “hERG current change (%, negative = inhibition) at 10uM” value turned out to be -39.3%.

Regarding `CC(=O)N1c2ccc(S(=O)(=O)N3CCC(C(=O)Nc4cccc(Cl)c4)CC3)cc2CC1C` (stereo not drawn), the “hERG current change (%, negative = inhibition) at 10uM” value is 15.1%.

Take `O=C(C1CCCN(Cc2ccc(Cl)cc2)C1)N1CCCCC1.O=C(O)C(=O)O` (stereo not drawn): the “hERG current change (%, negative = inhibition) at 10uM” value came out at -14.9%.

With `COc1ccc(C(=O)Nc2ccccc2C(N)=O)cc1`, the “hERG current change (%, negative = inhibition) at 10uM” value is given as -18.9%.

Turning to `O=C(c1ccc([N+](=O)[O-])cc1)N1CCC(Cc2ccccc2)CC1`, the “hERG current change (%, negative = inhibition) at 10uM” value is on record as -73.4%.
